# Most compounds without a hit are left out; they make up all but 9.3% or so of the library.
# SMN2 splice enh: increases expression of the SMN2 splice variant; HEK293 SMN2-luciferase splicing reporter, luminescence, 30-36 h; Potency, µM (top dose mostly 46.1 µM), for the others: at the highest dose activity change, positive = activation, usual class: activators; 2.8% of 210,000 active; AID 1458; note: % of control where 0% means no effect; nearly all actives have a fitted effect of over 55% in size
#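 HEK293 cells carry an SMN2 […]–luciferase reporter in which exon 7 inclusion puts luciferase in frame. Cells were plated 10-12 h before compound addition, then incubated 30-36 h at 37C. ONE-Glo luminescence was read; sodium butyrate at 4.5 mM final served as control.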
# FLuc modulator: counter-screen for miR-21 project: firefly luciferase inhibitors or activators; P08659; purified FLuc, Km substrates, luminescence inhibition; Potency, µM (doses to about 57.5 µM), for inactives: at the top dose activity change, negative = inhibition, usual class: inhibitors; 6.9% of 360,000 active;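 note: plate controls were vehicle for no effect and reference inhibitor for full effect; nearly all actives have a fitted effect of over 55% in size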
# Target sequence (P08659 whole entry, looked up): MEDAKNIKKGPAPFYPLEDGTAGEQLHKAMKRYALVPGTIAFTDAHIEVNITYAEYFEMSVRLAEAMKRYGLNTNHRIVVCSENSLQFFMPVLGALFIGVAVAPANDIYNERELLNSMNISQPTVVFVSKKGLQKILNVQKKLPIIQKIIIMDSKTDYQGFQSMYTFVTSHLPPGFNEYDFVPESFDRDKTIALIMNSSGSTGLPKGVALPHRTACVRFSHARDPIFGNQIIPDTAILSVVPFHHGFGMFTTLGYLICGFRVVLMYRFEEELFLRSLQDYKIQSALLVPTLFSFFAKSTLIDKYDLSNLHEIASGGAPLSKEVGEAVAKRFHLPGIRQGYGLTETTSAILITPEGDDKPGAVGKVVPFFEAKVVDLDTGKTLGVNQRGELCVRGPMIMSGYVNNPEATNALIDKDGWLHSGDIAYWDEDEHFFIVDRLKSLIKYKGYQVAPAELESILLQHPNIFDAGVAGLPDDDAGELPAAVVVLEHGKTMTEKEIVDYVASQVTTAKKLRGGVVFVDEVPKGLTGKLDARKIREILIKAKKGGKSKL
#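 Biochemical qHTS of compounds, final roughly 60 µM downward over six points, against 10 nM purified firefly luciferase using Km concentrations of substrates (10 uM D-luciferin, 10 uM ATP) in Tris acetate pH 7.5 buffer; luminescence output.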
# Rab9 promoter act: activators of Rab9 promoter | Potency, µM (doses to about 9.22 µM), inactives show at the top dose activation, negative = inhibition, most hits filed as activators | Huh7 Rab9 promoter-luciferase reporter, luminescence, 24 h | 2.8% of 320,000 active | AID 485297; note: % of control where 0% means no effect; nearly all actives have a fitted effect of over 60% in size
#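 Using Huh7 cells stably transfected with Rab9 promoter–luciferase, compounds were incubated 24 h at 37 °C, 5% CO2; luciferase luminescence was read 10 min after reagent addition.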
# ELG1 genotoxic: induces genotoxicity in HEK293T cells with luciferase-tagged ELG1; HEK293T ELG1-luciferase reporter, luminescence, 16 h; Potency, µM (series often up to 46 µM), for the others: top-dose activity change, positive = activation, most hits filed as activators; 1.3% of 330,000 active; note: % of control where 0% means no effect; nearly all actives have a fitted effect of over 60% in size
#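 ELG1-luciferase HEK293T cells, 2,000/well; compound pinned in; 16 hr, 37 °C, 5% CO2; ONE-Glo, 30 min RT; luminescence on CCD imager.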
# ELG1 repair inh: blocks ELG1-dependent DNA repair in HEK293T cells | HEK293T ELG1-luciferase reporter, luminescence, 16 h; DNA damage induced by 5-fluorouridine | Potency, µM (doses to about 46.1 µM), inactives show at the top dose activity change, negative = inhibition, actives largely listed as inhibitors | 2.3% of 330,000 active; note: % is set by controls: 0 for no effect and ±100 for the full control effect; nearly all actives have a fitted effect of over 55% in size
#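 HEK293T cells expressing luciferase-tagged ELG1 (2,000/well) received 5-Fluorouridine plus compound or DMSO for 16 hr at 37 °C. Luciferase was read by ONE-Glo luminescence after 30 min at room temperature.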
# NPC1 promoter act: NPC1 promoter activation. Huh7 NPC1 promoter luciferase reporter, 24 h. Potency, µM (top dose mostly 9.22 µM), for inactives: top-dose activation, most hits filed as activators. 2.4% of 320,000 active. AID 485313; note: % of control where 0% means no effect; nearly all actives have a fitted effect of over 60% in size
#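 Stable NPC1-promoter luciferase Huh7 line; cpd (DMSO) 24 h, 37 °C, 5% CO2; Amplite luciferase reagent 10 min RT; luminescence readout. qHTS format.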
# ELG1 FLuc counter: luciferase inhibition in cell-free luciferin readout for ELG1 hits. shares compounds with ELG1 repair inh. cell-free firefly luciferase luminescence counter-screen, ViewLux. Potency, µM (titrated, usually from 46.1 µM), without a hit: at the highest dose activity change, negative = inhibition, usual class: inhibitors. 3% of 350 active. AID 624247; note: % is set by controls: 0 for no effect and ±100 for the full control effect
# ELG1 Luc conf: inhibits ELG1-dependent DNA repair in HEK293T cells, confirmed; HEK293T ELG1-luciferase levels, luminescence; cells co-treated with 5-fluorouridine; Potency, µM (titrated, usually from 46.1 µM), without a hit: top-dose activity change, negative = inhibition, most hits filed as inhibitors; 68% of 670 active; shares compounds with ELG1 repair inh; AID 624248; note: % is set by controls: 0 for no effect and ±100 for the full control effect; nearly all actives have a fitted effect of over 55% in size
# ELG1 MMS Luc: MMS-stimulated human ELG1 repair inhibition, confirmed. shares compounds with ELG1 repair inh. HEK293T luciferase-tagged ELG1 level, MMS stimulated. Potency, µM (doses to about 46.1 µM), for the others: at the highest dose activity change, negative = inhibition, actives largely listed as inhibitors. 53% of 670 active. AID 624249; note: % is set by controls: 0 for no effect and ±100 for the full control effect; nearly all actives have a fitted effect of over 60% in size
# ELG1 5FU viab: confirmation of ELG1 repair inhibitors: viability with 5FU; shares compounds with ELG1 repair inh; Potency, µM (top dose mostly 46.1 µM), for inactives: top-dose activity change, negative = viability loss, hits mostly cytotoxic; AID 624250; cell viability with 5-FU, ELG1-dependent repair; 670 tested, under 10 active;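 note: ELG1-luc HEK293T cells cotreated with 5-fluorouridine at 10 µM final; viability measured 16 h after compound addition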
# ELG1 MMS viab: confirmation of ELG1 repair inhibitors: viability with MMS; shares compounds with ELG1 repair inh; 33% of 670 active; Cell viability with MMS, ELG1-dependent DNA repair; Potency, µM (top dose mostly 46.1 µM), without a hit: at the highest dose activity change, negative = viability loss, hits mostly cytotoxic;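 note: ELG1-luc HEK293T cells co-treated with 10 µM MMS; viability read 16 h after compound addition; % is set by controls: 0 for no effect and ±100 for the full control effect; nearly all actives have a fitted effect of over 60% in size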
# ELG1 unstim viab: unstimulated viability counter-screen for ELG1 repair hits | shares compounds with ELG1 repair inh | cell viability counter-screen, unstimulated, luminescence | Potency, µM (series often up to 45.9 µM), inactives show at the top dose activity change, negative = loss of viability, hits mostly cytotoxic | 8% of 900 active | AID 624252;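 note: compound exposure lasted 16 hours before reading; % is set by controls: 0 for no effect and ±100 for the full control effect; nearly all actives have a fitted effect of over 55% in size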
# FLuc biochem: counter-screen for ELG1 repair inhibitors: firefly luciferase inhibition | shares compounds with ELG1 repair inh | purified firefly luciferase, luminescence counter-screen | Potency, µM (top dose mostly 57.5 µM), for the others: at the top dose activity, negative = inhibition, hits mostly inhibitors | 10% of 350 active; note: % is set by controls: 0 for no effect and ±100 for the full control effect
# The depositor's hits bear a star; ? = inconclusive; / = not tested or not shown; [ ] = dose if it differs, or a comment. Calls come from the whole dose curve; as a rule, active = well fitted curve in the direction sought with a large enough effect; inconclusive = small, poorly fitted or top-dose-only effect, or another doubt; inactive = no such curve, though single readings can be large; an effect the other way counts as inactive or inconclusive. Potency is the fitted concentration of half-maximal effect.
SMILES,SMN2 splice enh,FLuc modulator,Rab9 promoter act,ELG1 genotoxic,ELG1 repair inh,NPC1 promoter act,ELG1 Luc conf,ELG1 MMS Luc,ELG1 5FU viab,ELG1 MMS viab,ELG1 unstim viab,others
Cc1ccc2c(c1)sc1nc(=O)n(-c3ccccc3)c(=O)n12,/,?,0.32µM*,?,?,0.56µM*,/,/,/,/,1%,ELG1 FLuc counter=54%;FLuc biochem=?
CC(C)Nc1ncnc2ccc(Br)cc12,-87%,3%,-7%,-12%,2.3µM*,-6%,3.5µM*,7.9µM*,-5%,10µM*,?,
O=C(CCC(=O)Nc1ccc(F)cc1)N/N=C/c1ccc(F)cc1,/,-1%,0%,3%,1%,-2%,/,/,/,/,/,
CCc1ccccc1NC(=O)Nc1ccc2c(c1)OCO2,0%,1%,26%,?,?,24%,/,/,/,/,/,
CC(=O)C1=C(C)NC(SCC(=O)c2ccc(F)cc2)=C(C#N)C1c1ccco1 (stereo unspecified),10%,2%,8%,16%,?,-1%,/,/,/,/,/,
CCCN1CCN(C(=O)C2CCN(c3ncnc4c3nc3n4CCCCC3)CC2)CC1,/,4%,-3%,0%,-8%,-2%,-28%,?,-8%,?,-16%,ELG1 FLuc counter=65%;FLuc biochem=-2%
CCCCc1nc2c(c3c1C[C@H](C)OC3)CN(S(=O)(=O)c1ccc3c(c1)OCCN3C)CC2,-12%[9.22 µM],/,/,/,/,/,/,/,/,/,/,
CCn1c(CNC(=O)c2ccc(Cl)cc2)nnc1SCC(=O)NC1=NCCS1,/,4%,-3%,-1%,-2%,-1%,/,/,/,/,/,
COc1ccc(CCNC(=O)C(CC(C)C)N2Cc3ccccc3C2=O)c(OC)c1OC (stereo unspecified),/,4%,/,/,/,/,/,/,/,/,/,
O=C(CSc1nc2ccc(Nc3nc(N4CCOCC4)nc(N4CCOCC4)n3)cc2s1)Nc1ccccc1Cl,/,4%,0%,1%,2.9µM*,-8%,4µM*,-13%,?,0%,-7%,ELG1 FLuc counter=?;FLuc biochem=-1%
COc1cc(NC(=O)C2CCCN(c3ncnc4c3nc3n4CCCCC3)C2)cc(OC)c1OC (stereo unspecified),/,1%,0%,-1%,1.8µM*,-4%,4.5µM*,9%,?,7%,0%,ELG1 FLuc counter=9%;FLuc biochem=1%
COc1ccc(CCNc2nc(-c3cccnc3)nc3ccccc23)cc1OC,/,-18%,-1%,-3%,2.6µM*,0%,3.2µM*,13µM*,?,?,?,ELG1 FLuc counter=14%;FLuc biochem=?
COc1ccc(-c2csc(NC(=O)c3ccc(OCC(=O)N4CCOCC4)c(OC)c3)n2)cc1OC,-71%,?,-12%,-10%,4.6µM*,0%,4µM*,14µM*,?,25µM*,16µM*,
S=c1[nH]c2ccc3ccccc3c2[nH]1,10%,-29%,?,14%,?,11%,/,/,/,/,/,
COc1ccc(-c2cc(C(F)(F)F)n3ncc(C(=O)NCc4ccco4)c3n2)cc1,-19%,5%,-1%,7%,1.3µM*,-6%,1.8µM*,?,?,-8%,-12%,ELG1 FLuc counter=0%;FLuc biochem=-12%
COc1ccc(C[C@H](N)C(=O)N[C@H]2[C@@H](O)[C@H](n3cnc4c(N(C)C)ncnc43)O[C@@H]2CO)cc1,/,4%,-46%,-58%,2.5µM*,-36%,3.1µM*,1.6µM*,?,2.2µM*,2.2µM*,
Cc1cc(S(=O)(=O)Nc2nc(CN3CCOCC3)nc3sc4c(c23)CCCC4)ccc1F,0%,0%,0%,-4%,1%,-1%,0%,15%,-7%,-4%,-11%,ELG1 FLuc counter=77%;FLuc biochem=-1%
Cn1c2ccccc2c(=O)c2cc(NCCCN3CCOCC3)ccc21,/,/,/,?,?,/,/,/,/,/,-4%,
NC(=O)C1CCN(CC(=O)Nc2cccnc2Cl)CC1,/,-3%,5%,3%,-17%,-3%,/,/,/,/,/,
COc1ccc(C(CNc2nc(-c3cccnc3)nc3ccccc23)N(C)C)cc1 (stereo unspecified),/,4%,0%,-3%,-25%,-3%,18µM*,?,?,0%,-9%,ELG1 FLuc counter=-2%;FLuc biochem=-7%
COc1cc(C(=O)Oc2ccccc2/C=N/NC(=O)c2ccc(C)c(Cl)c2)cc(OC)c1OC,-96%,-1%,-33%,?,4.6µM*,-23%,2.8µM*,?,?,-11%,-10%,
Cc1ccc(S(=O)(=O)N2CCCCC2c2cccnc2)c(C)c1C (stereo unspecified),/,1%,9%,-9%,0.82µM*,-2%,0.014µM*,14µM*,-1%,20µM*,?,ELG1 FLuc counter=1%;FLuc biochem=3%
O=C(CSc1nnc(-c2cccnc2)o1)Nc1ccccn1,13µM*,0%,4µM*,7.3µM*,?,3.2µM*,/,/,/,/,?,ELG1 FLuc counter=193%;FLuc biochem=-3%
CCOC(=O)N1CCN(C(=O)c2ccc3c(c2)N=C(C)c2cc(Cl)ccc2S3)CC1,/,2%,-2%,-9%,3.7µM*,-1%,8.9µM*,?,?,?,?,
CCN(CC)S(=O)(=O)c1ccc2oc(C(=O)N3CCCCCC3)c(C)c2c1,-37%,0%,-3%,-26%,?,-3%,/,/,/,/,/,
CN(C)c1ccc(C=Nc2cncc3ccccc23)cc1,/,/,/,/,/,/,/,/,/,/,-5%,ELG1 FLuc counter=50%;FLuc biochem=0.29µM*
O=C(NCc1cccs1)c1cc(-c2ccccc2)on1,25µM*,?,2.5µM*,7.3µM*,?,2.5µM*,/,/,/,/,-14%,ELG1 FLuc counter=77%;FLuc biochem=?
